40 compounds from PubChem BioAssay can be followed below.

As a reminder, the inhibition is the share of the control response that was lost under treatment.

Calls of active or inactive are those of the source. The rule behind the calls is not given here.

The assay deals with Pantothenate synthetase (Mycobacterium tuberculosis (strain ATCC 25618 / H37Rv)) (UniProt P9WIL5). Briefly: Coupled enzyme confirmation of inhibitors against recombinant Mtb PanC (AID 375).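 Note: 0% = full reaction with vehicle and 100% = no enzyme background.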 As to conditions: coupled enzyme assay; at 10 µM, hits give high values.
Chain of Pantothenate synthetase (Mycobacterium tuberculosis (strain ATCC 25618 / H37Rv)) (P9WIL5 whole entry, looked up): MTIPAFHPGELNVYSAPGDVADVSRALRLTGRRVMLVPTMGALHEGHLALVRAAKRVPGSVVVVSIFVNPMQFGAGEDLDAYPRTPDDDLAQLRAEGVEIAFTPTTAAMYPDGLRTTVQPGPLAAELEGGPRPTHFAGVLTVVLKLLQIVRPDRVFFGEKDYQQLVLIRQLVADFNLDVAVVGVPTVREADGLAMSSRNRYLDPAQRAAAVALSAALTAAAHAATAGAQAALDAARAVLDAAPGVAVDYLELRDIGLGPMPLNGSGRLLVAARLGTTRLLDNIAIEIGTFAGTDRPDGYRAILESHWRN
For the compound `NC(=O)SCC(=O)Nc1cccc(Cl)c1`, the inhibition was 1% (inactive).
Turning to `CCn1c(=O)cc(SCC(=O)NCCN2CCN(Cc3ccccc3)CC2)c2ccccc21`, the inhibition is 0% (inactive).
In the case of `COc1ccc(N2CCN(CCCNC(=O)C3(S(=O)(=O)c4ccc(Cl)cc4)CC3)CC2)cc1`, the inhibition was 0% (inactive).
Take `CC1(C)CC(=O)c2c(O)cc(O)cc2O1`: the inhibition was 3% (inactive).
The figure for `COc1ccc2oc(C)c(C(=O)Cn3ccnc3)c2c1` is 0% (inactive); for `O=C(c1ccccc1)c1ccc2nc[nH]c2c1` it is 0% (inactive).
Turning to `CC(C)Cc1n[nH]c(=O)[nH]1`, the inhibition is 2% (inactive).
With `Cc1nnc2ccc(N3CCC4(CC3)OCCO4)nn12` the figure was 0% (inactive); with `CCn1c(SCC(=O)c2ccc3c(c2)OCCO3)nnc1-c1ccco1`, 11% (inactive).
With `Cc1ccc(Cn2ncc3c(NCCCN4CCOCC4)ncnc32)cc1` the figure was 8% (inactive); with `COc1cccc(C(c2nnnn2CCc2ccccc2)N2CCN(c3ccccc3)CC2)c1OC` (stereo not given), 0% (inactive).
The figure for `Cc1c(C(=O)NCCC2=CCCCC2)oc2ccc(S(=O)(=O)N3CCC4(CC3)OCCO4)cc12` is 0% (inactive); for `CCOC(=O)CC1(CC(=O)OCC)NC(=O)c2c(C)sc(C(=O)OCC)c2N1` it is 1% (inactive); for `COc1ccccc1S(=O)(=O)Cc1ccc(C(=O)N2CCOCC2)o1` it is 0% (inactive).
Take `O=C(Nc1ccc2c(c1)OCO2)C(c1ccc(Cl)cc1)N1CCN(C(=O)c2ccco2)CC1` (stereo not given): the inhibition was 0% (inactive).
As to `COc1cccc(N2CCN(Cc3nc(N)nc(Nc4ccccc4)n3)CC2)c1`, the inhibition was 0% (inactive).
With `COc1ccccc1CNS(=O)(=O)c1ccc(NC(C)=O)cc1` the figure was 0% (inactive); with `COc1ccc2[nH]c(=O)c(CN(CC3CCCO3)C(=O)Nc3ccc(F)cc3)cc2c1` (stereo not given), 0% (inactive); with `O=C(NCc1ccco1)c1cnn2c(C(F)(F)F)cc(-c3ccco3)nc12`, 4% (inactive).
With `CCCCS(=O)(=O)NC1=NCN(C2CCN(Cc3ccccc3)CC2)CN1` the figure was 5% (inactive); with `O=C(O)CCc1ccc(-c2cccs2)n1NC(=O)c1ccccc1Br`, 0% (inactive).
With `CN(C)c1nc(Oc2ccc(N)cc2)nc(N(C)C)n1` the figure was 0% (inactive).
Take `Nc1nc(SCc2nc3scc(-c4cccs4)c3c(=O)[nH]2)n[nH]1`: the inhibition is 6% (inactive).
In the case of `CC1(C)CC(=O)C(C=NC(CCC(N)=O)C(=O)O)=C(O)C1` (stereo not given), the inhibition is 3% (inactive).
The figure for `COc1ccc(N2CCN(C(=O)CCNS(=O)(=O)c3ccc(Br)s3)CC2)cc1` is 3% (inactive); for `Cc1nnc(SCc2nnc(-c3ccccc3Br)o2)n1-c1ccccc1` it is 0% (inactive); for `CCSCCC(NC1=CC(=O)CC(C)(C)C1)C(=O)O` (stereo not given) it is 0% (inactive).
With `COc1ccc(S(=O)(=O)NCCCN2CCOCC2)c2ccccc12` the figure was 0% (inactive); with `N#CC1=C(N)OC2=C(CCC/C2=C/c2ccoc2)C1c1ccoc1` (stereo not given), 2% (inactive).
With `COc1ccc(C2C(C(C)=O)=C(C)N=c3s/c(=C/c4ccc5c(c4)OCO5)c(=O)n32)cc1` (stereo not given) the figure was 0% (inactive).
Turning to `COCCOC(=O)C1=C(N)OC2=C(C(=O)CC(C)(C)C2)C1c1cccnc1` (stereo not given), the inhibition was 0% (inactive).
The figure for `O=C(c1ccccc1)c1ccc(N2CCOCC2)c(NC(=O)c2ccco2)c1` is 11% (inactive); for `CCCCC(O)(C(NC=O)C(=O)OC)C(F)(F)F` (stereo not given) it is 2% (inactive).
With `CC(CC(=O)NC1CCSC1=O)c1ccccc1` (stereo not given) the figure was 0% (inactive); with `O=C1C2C3C=CC(C3)C2C(=O)N1CNc1ccc(O)cc1` (stereo not given), 3% (inactive); with `CCCSc1ccc2nc(NC(=O)OC)[nH]c2c1`, 0% (inactive).
The figure for `CCOC(=O)N1CCN(C(=O)C(NS(=O)(=O)c2cccc3nsnc23)c2ccccc2)CC1` (stereo not given) is 0% (inactive); for `CCCCSCCCNC(=O)CS(=O)Cc1nc(-c2cccc(C)c2)oc1C` (stereo not given) it is 6% (inactive); for `N#CCc1c(C#N)c(N)nc(N2CCN(S(=O)(=O)c3ccccc3)CC2)c1C#N` it is 6% (inactive).
For `CC(C)CCn1c(=O)c2ccccc2n2c(CN(C)Cc3ccccc3)nnc12`, the inhibition is 0% (inactive).
